Rows were chosen to be rich in hits. Some 2.3% of all compounds tested hit in one or more screens of this group.
Tau fluor cs: counter-screen for tau fibril formation inhibitors | 0.93% of 280,000 active | tau K18 P301L Alexa594 fluorescence, heparin fibrillization | AID 1463 | Potency, µM (series often up to 57.7 µM), without a hit: top-dose activity change, negative = decrease; further: potency means the concentration at half of the fitted maximal effect; nearly all actives have a fitted effect of over 55% in size
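Human K18 P301L tau (15 uM unlabeled plus 0.24 uM Alexa 594-labeled, final) in 100 mM sodium acetate pH 7 was mixed with compound and 20 uM heparin and incubated 6 hr at 37 C.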
USP1 inh: inhibitors of human USP1/UAF1 deubiquitinase; O94782; Potency, µM (top dose mostly 57.1 µM), inactives show at the top dose activity change, negative = inhibition, actives largely listed as inhibitors; AID 743255; recombinant USP1/UAF1, Ub-Rhodamine cleavage fluorescence; 0.23% of 390,000 active; further: potency means the concentration at half of the fitted maximal effect; nearly all actives have a fitted effect of over 60% in size
Target sequence (O94782 whole entry, looked up): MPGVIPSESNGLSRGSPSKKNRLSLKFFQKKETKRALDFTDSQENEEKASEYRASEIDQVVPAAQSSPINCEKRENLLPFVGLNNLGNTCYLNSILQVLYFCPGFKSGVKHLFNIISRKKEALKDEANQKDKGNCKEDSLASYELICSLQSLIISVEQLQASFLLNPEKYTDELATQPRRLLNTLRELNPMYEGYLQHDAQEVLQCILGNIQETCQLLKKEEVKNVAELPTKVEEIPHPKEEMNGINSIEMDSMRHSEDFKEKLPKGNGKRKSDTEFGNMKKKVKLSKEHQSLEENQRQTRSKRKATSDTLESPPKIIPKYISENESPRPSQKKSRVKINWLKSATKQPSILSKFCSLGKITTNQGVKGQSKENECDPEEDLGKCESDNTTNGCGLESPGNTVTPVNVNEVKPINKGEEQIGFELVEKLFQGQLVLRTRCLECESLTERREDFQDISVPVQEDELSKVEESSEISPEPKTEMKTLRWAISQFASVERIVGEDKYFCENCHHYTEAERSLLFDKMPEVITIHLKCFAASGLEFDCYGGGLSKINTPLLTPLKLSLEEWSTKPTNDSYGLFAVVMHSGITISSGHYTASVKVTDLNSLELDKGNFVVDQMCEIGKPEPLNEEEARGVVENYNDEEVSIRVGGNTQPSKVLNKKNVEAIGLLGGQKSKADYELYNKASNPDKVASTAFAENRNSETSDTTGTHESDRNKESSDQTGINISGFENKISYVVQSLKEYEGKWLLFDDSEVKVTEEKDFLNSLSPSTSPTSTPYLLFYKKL
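Step one: compound is pinned into 1nM USP1/UAF1 in HEPES pH 7.8 buffer with TCEP. Step two: 15 min room-temperature incubation. Step three: Ub-Rho (150nM final) starts cleavage, tracked by fluorescence over six one-minute reads.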
Tau ThT inhib: inhibitors of human tau fibril formation, thioflavin T binding; P10636; recombinant tau K18 P301L (four-repeat tau fragment), heparin-induced fibrillization, ThT fluorescence; AID 1460; Potency, µM (series often up to 57.4 µM), inactives show at the top dose activity, negative = inhibition, actives largely listed as inhibitors; 2.1% of 270,000 active; further: potency means the concentration at half of the fitted maximal effect; nearly all actives have a fitted effect of over 55% in size
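Heparin-induced fibrillization of the P301L-mutant K18 repeat-domain fragment of human tau was followed by ThT binding in quantitative high-throughput format.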
Tau FP inhib: blocks human tau fibril formation measured by polarization. P10636. K18 P301L tau heparin fibrillization, Alexa594 FP, 6 h. Potency, µM (highest dose often 57.7 µM), for the others: at the top dose activity, negative = inhibition, most hits filed as inhibitors. 0.39% of 280,000 active. AID 1468; further: potency means the concentration at half of the fitted maximal effect; nearly all actives have a fitted effect of over 55% in size
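Compound effects on tau fibrillization are measured by Alexa 594 fluorescence polarization (ex 555, em 632 nm). K18 P301L tau is used at 15 uM with 0.24 uM labeled tracer, and 20 uM heparin induces aggregation over 6 hr at 37 C.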
FBPA coupling cs: counter-screen for Giardia aldolase inhibitors: coupling enzyme system; AID 2472; 0.67% of 290,000 active; coupling enzyme system counterscreen, AmpLite Red fluorescence; activity change, negative = inhibition, % at 58.2 µM, hits read low; in the data active means activity change below about -30%
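Final compound at 57.5 uM, incubated 10 min at RT with coupling enzyme reagent (glyceraldehyde-3-phosphate), then 20 min with substrate and AmpLite Red detection. Fluorescence read at 525/598 nm; tests interference with the coupling assay, not aldolase inhibition.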
The depositor's hits bear a star; ? = inconclusive; nt = not tested or not shown; [ ] = dose if it differs, or a comment. Unless noted, the call rests on the fitted dose curve; in most records, active means well fitted curve in the direction sought with a large enough effect; inconclusive means small, poorly fitted or top-dose-only effect, or another doubt; inactive means no such curve, though single readings can be large; an effect the other way counts as inactive or inconclusive. On the % scale 0 is the no-effect control and ±100 the full control effect.

SMILES	Tau fluor cs	USP1 inh	Tau ThT inhib	Tau FP inhib	FBPA coupling cs
Cc1ccc(-n2ncc3c2CCCC3NC(=O)CCc2cnccn2)cc1C (configuration not stated)	nt	-16%	nt	nt	4
COC(=O)CSCc1nc2ccccc2[nH]c1=O	-15%	-18%	32µM*	?	2
COc1ccccc1NC(=O)Cn1cc(C(=O)c2ccncc2)c(=O)c2cc(C)ccc21	9%	-15%	4%	10%	nt
CCC1c2ccc(C)n2CCN1C(=O)Nc1ccccc1C(=O)OC (configuration not stated)	-13%	?	?	?	-1
O=C1NN(c2ccccc2)C(=O)/C1=C\c1ccc(-c2cc([N+](=O)[O-])ccc2O)o1	7.9µM*[quencher]	-28%	3.5µM*	?	6
CC(C)CCC[C@@H](C)[C@H]1CC[C@H]2[C@@H]3CC=C4CC(O)CC[C@]4(C)[C@H]3CC[C@]12C (some centres not stated)	nt	nt	nt	nt	0
N#CCc1cccnc1Sc1ccc(Cl)cc1	nt	-21%	nt	nt	nt
CCOC(=O)c1c(C)[nH]c(N=Nc2cccc(C)c2)c1C	?	-27%	10µM*	7%	0
CC(=O)Oc1ccc(C(=O)Cc2ccc3ccccc3n2)c(O)c1C	-15%	-20%	1.4µM*	1%	1
O=C1c2c([N+](=O)[O-])cc([N+](=O)[O-])cc2S(=O)N1Cc1ccccc1 (configuration not stated)	-27%	-8%	32µM*	?	1
CCOC(=O)c1ccc(NC2=CC(=O)C(=O)c3ccccc32)cc1	?	7.9µM*	13µM*	-10%	nt
COCCn1c(C)cc(O)c(C(c2ccccc2Cl)N2CCN(c3ccccc3)CC2)c1=O (configuration not stated)	3%	-32%	?	-10%	nt
O=C(NCCNC(=O)c1cc(OCC(F)(F)F)ccc1OCC(F)(F)F)Nc1ccc(OC(F)(F)F)cc1	-26%	-17%	10%	3.5µM*	-3
O=C(NCCc1csc(-c2cccc(F)c2)n1)c1ccc(Br)o1	-7%	-17%	?	3%	nt
COc1ccc(Br)cc1CN(C)C(=O)c1cc(Cl)c2c(c1)OCCO2	nt	-3%	nt	nt	2
O=C(Nc1cccc(-c2csc(Nc3cccc(C(F)(F)F)c3)n2)c1)c1ccccc1	8.9µM*[quencher]	-34%	?	-4%	0
N#CC1=C(N)OC2=C(C(=O)CCC2)[C@]12C(=O)N(CC(N)=O)c1ccccc12	-3%	-14%	-6%	0%	0
CCN(CC)c1ccc(/C=N/NC(=O)c2cccc(S(=O)(=O)Nc3ccccc3OC)c2)cc1	?	-24%	?	11%	-1
Cc1nc(-c2ccc(S(=O)(=O)N3CCN(c4ccccc4F)CC3)cc2)co1	?	-36%	-12%	2%	nt
N#CC(C#N)=C1C=CC=CN1/C(=C\c1ccco1)C(=O)c1ccc(Cl)cc1	?	-10%	22µM*	28µM*	0
Cc1cc(C)cc(NC(=S)Nc2cccc3cnccc23)c1	?	-27%	?	?	-36*
CCOC(=O)C1(C)/C(=N/Nc2ccc(S(N)(=O)=O)cc2)C(=O)C(=O)N1c1ccccc1 (configuration not stated)	-23%	-25%	11µM*	-1%	-8
COc1ccc(NC(=S)Nc2ccc3nsnc3c2)cc1	?	5.6µM*	11µM*	-17%	-41*
Cc1ccc(Cl)cc1N1CCN(C(=O)CN2C(=O)COc3ccc(S(=O)(=O)N4CCCCCC4)cc32)CC1	-8%	-9%	4%	-1%	nt
Cc1ccc(C2=NC(=O)/C(=C/c3cc(O)c(O)c(Br)c3)S2)cc1	2.8µM*[quencher]	-16%	4µM*	?	-6
SMILES	Tau fluor cs	USP1 inh	Tau ThT inhib	Tau FP inhib	FBPA coupling cs
O=C(CN1CCCCC1)Nc1cccc(Cl)c1	1%	-22%	-1%	3%	1
Cc1ccc(NC(=O)CCNC(=O)Cn2ccc3ccccc3c2=O)cc1F	nt	-19%	nt	nt	0
COc1ccc(NC(=O)CSc2cn(CC(=O)N3CCOCC3)c3ccccc23)cc1OC	-17%	?	?	-19%	nt
Cc1ccc(N2C(=O)Nc3ccccc3S2(=O)=O)cc1Cl	nt	-19%	nt	nt	3
CCc1ccc(S(=O)(=O)/N=C2\C=CC(=O)c3ccccc32)cc1	?	nt	18µM*	?	-50*
Oc1[nH]c2ccccc2c1N=Nc1ccccc1Cl	nt	53%	nt	nt	nt
C=C(C)C(=O)OC1(C(F)(F)F)Oc2cc(C)ccc2NC1=O (configuration not stated)	-21%	-21%	16µM*	?	1
CCc1ccc(CNC(=O)Cn2nc(C)n3c(cc4cc(C)ccc43)c2=O)cc1	2%	4%	1%	2%	nt
CSCCC(NC(=O)COc1ccccc1)C(=O)N1CC(C)OC(C)C1 (configuration not stated)	nt	-11%	nt	nt	nt
Cc1ccc(NC(=O)N/C=C/c2ccc(Cl)cc2)cc1	4%	-18%	-1%	5%	nt
CC(C)(C)c1ccc(C(=O)NC(=S)Nc2nc3c(s2)CCCC3)cc1	-11%	-23%	?	-2%	0
O=C(C1=C[C@@H]2[C@H]3C(=O)N(c4cccc(Cl)c4)C(=O)[C@H]3[C@@H](C(=O)c3ccc(Cl)cc3)N2C=C1)c1ccccc1	-16%	-17%	?	-2%	-2
COc1cc(C2CC(=O)N3CN(c4ccccc4C)CSC3=C2C#N)cc(OC)c1OC (configuration not stated)	-13%	nt	22µM*	?	-36*
Oc1c(Cl)cc(Cl)cc1C=Nc1ccccc1N1CCCC1	?	nt	22µM*	-13%	-3
CN1/C(=C/C=C(C#N)C#N)C=Cc2ccccc21	?	-12%	?	25µM*	-3
CCOc1cccc(CNn2cnnc2)c1OCc1ccccc1Cl	-5%	-2%	-6%	-1%	-2
CCOc1ccc(N=C2NC(=O)S/C2=C\c2ccc(N(C)C)cc2)cc1	?	28µM*	1.1µM*	8%	-2
CCOC(=O)N1CCc2c(sc3c2c(=O)n(Cc2ccccc2)c(=O)n3CC(=O)Nc2ccccc2F)C1	-23%	-16%	0%	?	nt
O=[N+]([O-])c1c(NCCCO)cc(SCc2ccco2)c2nonc12	?	-7%	7.9µM*	?	-7
Cc1ccc(N(C)S(=O)(=O)c2ccc3[nH]c4c(c3c2)CCCC4)cc1	14µM*[quencher]	-20%	-5%	5%	nt
O=CN/C=C/c1cc(O)ccc1O	28µM*[quencher]	?	25µM*	?	-18
COc1cc(/C=C/c2cc(OC(C)=O)c3ccccc3n2)c(OC(C)=O)c([N+](=O)[O-])c1	13µM*[quencher]	-10%	3.2µM*	?	6
O=C(CNc1cccc2ccccc12)c1ccc([N+](=O)[O-])cc1	?	-18%	14µM*	?	-18
